Screening results deposited in PubChem by National Center for Advancing Translational Sciences (NCATS).
ClpP mod – qHTS Assay for Activators of ClpP. purified B. subtilis ClpP, FRET peptide cleavage, 20 min. Potency, µM (top dose mostly 57.5 µM), for the others: at the top dose activity change, negative = active. 340,000 compounds, 1.9% hits; active means well fitted falling curve with a large enough effect; inconclusive means small, poorly fitted or top-dose-only effect; inactive means no such curve, though single readings can be large or run the other way; further: potency means the concentration at half of the fitted maximal effect; the source files actives as falling curves though it sought activators and does not explain the sign; nearly all actives have a fitted effect of over 65% in size
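ClpP 10 microg/mL final, pH 8 Tris/KCl buffer with BSA, glycerol, Tween-20; compound pinned in; FRET-FV substrate; RT 20 min; Ex320/Em430; ΔFRET vs ADEP 5.8 microM, DMSO, no enzyme.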
MBNL1-CUG inh – MBNL1-poly(CUG) RNA binding inhibition; TR-FRET MBNL1-His/biotin-(CUG)12 binding, 665/545 ratio; Potency, µM (titrated, usually from 57.5 µM), for inactives: at the top dose activity change, negative = inhibition, hits mostly inhibitors; 280,000 compounds, 0.036% hits; AID 2675; active means well fitted inhibition curve with a large enough effect in the signal ratio, with a control signal flat, not every such curve was filed as active; inconclusive means small, poorly fitted or top-dose-only effect, or effect the other way, or a change in a side signal; inactive means no such curve, though single readings can be large or run the other way; the % refers to the signal ratio; further: potency means the concentration at half of the fitted maximal effect; on the % scale 0 is the no-effect control and ±100 the full control effect
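TR-FRET between His-tagged MBNL1 and biotin-(CUG)12 RNA, detected with Tb anti-His antibody (0.055 ng/ul) and streptavidin-XL665 (5 nM), 60 min at room temperature. Compounds titrated 92 nM to 58 uM; 665/545 nm ratio normalized to buffer and complex controls.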
CBFb RUNX1 block – inhibitors of human CBF-beta and RUNX1 interaction; Q01196+Q13951; AlphaScreen CBFb-His/RUNX1-biotin binding, biochemical; Potency, µM (top dose mostly 59.8 µM), for the others: at the top dose activity, negative = inhibition, actives largely listed as inhibitors; 230,000 tested, under 10 active; AID 1477; further: % of control where 0% means no effect
Target sequence (Q01196 whole entry, looked up): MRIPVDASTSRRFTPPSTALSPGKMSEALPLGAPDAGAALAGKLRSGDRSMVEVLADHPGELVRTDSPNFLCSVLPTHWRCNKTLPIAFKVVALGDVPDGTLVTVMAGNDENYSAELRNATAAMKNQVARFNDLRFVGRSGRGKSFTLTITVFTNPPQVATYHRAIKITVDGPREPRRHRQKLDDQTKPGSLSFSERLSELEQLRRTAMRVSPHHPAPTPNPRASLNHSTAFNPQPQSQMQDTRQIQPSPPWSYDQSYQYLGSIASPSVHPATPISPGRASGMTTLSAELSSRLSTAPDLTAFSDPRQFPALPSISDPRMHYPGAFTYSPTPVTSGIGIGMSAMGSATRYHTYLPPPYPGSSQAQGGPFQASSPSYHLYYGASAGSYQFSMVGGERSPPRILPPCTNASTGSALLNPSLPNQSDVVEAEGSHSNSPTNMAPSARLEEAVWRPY
Target sequence (Q13951 whole entry, looked up): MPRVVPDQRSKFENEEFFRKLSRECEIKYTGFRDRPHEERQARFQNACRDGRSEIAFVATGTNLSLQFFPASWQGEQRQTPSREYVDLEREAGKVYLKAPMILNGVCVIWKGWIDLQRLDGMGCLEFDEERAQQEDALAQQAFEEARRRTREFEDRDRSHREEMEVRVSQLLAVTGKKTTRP
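His-tagged CBF-beta and biotinylated RUNX1 (30 nM each) were premixed 20 min at room temperature, exposed to compound for 15 min, then given nickel-chelate and streptavidin AlphaScreen beads (50 ng each). After 90 min, AlphaScreen signal was read.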
Rango-impB inh – inhibitors of Rango-importin beta complex formation; Potency, µM (highest dose often 92.2 µM), for the others: at the highest dose inhibition of complex formation; Rango CFP/YFP FRET sensor + importin beta, 45 min; AID 540263; 340,000 compounds, 0.031% hits; calls by dose curve;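 further: potency means the concentration at half of the fitted maximal effect; 0% = DMSO wells and 100% = buffer wells lacking importin beta; nearly all actives have a fitted effect of over 15% in size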
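FRET biosensor Rango (snurportin 1 IBB between N-terminal EYFP and C-terminal Cerulean), 50 nM in PBS/1 mM DTT/0.02% Tween-20/0.1% BSA, preincubated 5 min RT with compound; 0.125 microM importin beta added, 45 min RT, CFP/YFP FRET ratio read.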
Rango dissoc inh – inhibitors of RanGTP-induced Rango-importin beta complex dissociation. Biochemical FRET Rango-importin beta, RanGTP-induced dissociation. Potency, µM (top dose mostly 46.1 µM), inactives show at the highest dose activity change, negative = inhibition. 340,000 compounds, 0.071% hits. AID 540253; calls by dose curve; further: potency means the concentration at half of the fitted maximal effect; % of control where 0% means no effect; nearly all actives have a fitted effect of over 45% in size
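Recombinant Rango FRET biosensor (EYFP–snurportin 1 IBB–cerulean CFP10) at 0.1 uM premixed with 0.25 uM importin beta in PBS, 1 mM DTT, 0.02% Tween-20, 0.1% BSA. Compound added 5 min; RanGTP-RCC1 (0.6 uM Ran, 2 mM GTP, 0.2 uM RCC1) then triggers release, read at 45 min.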
ClpP inh valid – Bacillus subtilis ClpP inhibition, validated hit | shares compounds with ClpP mod | purified B. subtilis ClpP, FRET-FV substrate cleavage, 20 min | Potency, µM (titrated, usually from 57.5 µM), inactives show at the highest dose activity change, negative = inhibition, most hits filed as inhibitors | 470 compounds, 40% hits | AID 743245; further: potency means the concentration at half of the fitted maximal effect; on the % scale 0 is the no-effect control and ±100 the full control effect; nearly all actives have a fitted effect of over 70% in size
An asterisk follows results filed as active. The entries come from a sample that favours hits as a whole. Unless noted, the call rests on the fitted dose curve; in most records, active means well fitted curve in the direction sought with a large enough effect; inconclusive means small, poorly fitted or top-dose-only effect, or another doubt; inactive means no such curve, though single readings can be large; an effect the other way counts as inactive or inconclusive.

Results for CCOc1ccccc1CNC(=O)c1cnc2sc(N3CCCC3)nn2c1=O ?
ClpP mod: 7.9µM*; ClpP inh valid: 0%

What do the screens show for `Cc1ccc(C(=O)Nc2ccc3c(c2)C(=O)N(CC2CCCO2)C3=O)cc1` (stereo unspecified)?
ClpP mod: 0%; MBNL1-CUG inh: 20%; Rango-impB inh: 0%; Rango dissoc inh: -16%

How did O=C(Cc1ccc(F)cc1)Nc1cccc(-c2nc3cccnc3s2)c1 do in these assays?
ClpP mod: 8.9µM*; ClpP inh valid: -13%

How did Cc1ccc(NC(=O)c2oc3ccccc3c2NC(=O)Cc2ccccc2)cc1 do in these assays?
ClpP mod: 145%; ClpP inh valid: inconclusive

Results for C[C@@H]1CN([C@H](C)CO)C(=O)c2c(c3ccccc3n2C)-c2ccccc2CO[C@H]1CN(C)S(=O)(=O)c1cn(C)cn1 ?
ClpP mod: -11%

Results for O=C(COC(=O)c1c2c(nc3ccccc13)/C(=C\c1ccco1)CC2)NC1CCCC1 ?
ClpP mod: -3%; Rango-impB inh: inconclusive; Rango dissoc inh: inconclusive

Results for Nc1ccccc1C(=O)Nc1cccc(C(=O)O)c1 ?
ClpP mod: inconclusive; MBNL1-CUG inh: 6%; CBFb RUNX1 block: 6%; Rango-impB inh: 0%; Rango dissoc inh: 4%

Results for COc1ccccc1NC(=O)c1sc2nc(N3CCOCC3)c3c(c2c1N)CCCC3 ?
ClpP mod: 8.9µM*; MBNL1-CUG inh: -6%; Rango-impB inh: -2%; Rango dissoc inh: -12%; ClpP inh valid: inconclusive

How did CC(C)C[C@H](NC(=O)[C@H](CC(C)C)NC(=O)[C@H](Cc1ccc(O)cc1)NC(=O)CNC(=O)[C@H](C)NC(=O)[C@H](CO)NC(=O)[C@H](CC(N)=O)NC(=O)[C@H](CC(C)C)NC(=O)[C@@H](NC(=O)[C@H](Cc1c[nH]c2ccccc12)NC(=O)CN)[C@@H](C)O)C(=O)NCC(=O)N1CCC[C@H]1C(=O)N1CCC[C@H]1C(=O)N1CCC[C@H]1C(=O)NCC(=O)N[C@@H](Cc1ccccc1)C(=O)N[C@@H](CO)C(=O)N1CCC[C@H]1C(=O)N[C@@H](Cc1ccccc1)C(=O)N[C@@H](CCCNC(=N)N)C(N)=O do in these assays?
CBFb RUNX1 block: 9%

What do the screens show for `CCOC(=O)C1(Cc2cccc(Cl)c2)CCCN(C(=O)c2cc(C)on2)C1` (stereo unspecified)?
ClpP mod: -3%; MBNL1-CUG inh: -2%; Rango-impB inh: -1%; Rango dissoc inh: -1%

Results for CCOc1ccc(NC(=O)c2cc3c(-c4ccccc4F)nn(C)c3s2)cc1 ?
ClpP mod: 188%; ClpP inh valid: inconclusive

What do the screens show for `O=C(CCn1c(=O)c2ccccc2n(Cc2cccc(Cl)c2)c1=O)NCCc1ccccc1`?
ClpP mod: -2%

Results for CC(C)(C)C(=O)Nc1ccc(-c2nc3ccccc3s2)cc1 ?
ClpP mod: 10µM*; ClpP inh valid: -1%

How did CCOC(=O)C1=C(C)Nc2sc(C(=O)c3ccc(F)cc3)c(N)c2C1c1ccc(C(=O)OC)cc1 (stereo unspecified) do in these assays?
ClpP mod: 1%; MBNL1-CUG inh: 2%; CBFb RUNX1 block: -4%; Rango-impB inh: inconclusive; Rango dissoc inh: inconclusive

What do the screens show for `CCc1ccccc1NC(=O)c1ccc2c(c1)N(Cc1cc(C)ccc1C)C(=O)c1ccccc1S2(=O)=O`?
ClpP mod: 3%

What do the screens show for `Fc1ccccc1N1CCN(c2nnc(C(F)(F)F)c3nnn(Cc4ccccc4)c23)CC1`?
ClpP mod: 7.9µM*; ClpP inh valid: 19µM*

What do the screens show for `Cc1cc(C)n(C(=O)c2cccc([N+](=O)[O-])c2C)n1`?
ClpP mod: 2%; MBNL1-CUG inh: 9%; Rango-impB inh: -1%; Rango dissoc inh: 6%

What do the screens show for `CCN1C(=O)[C@H]2[C@@H](c3ccc(-c4cccc(Cl)c4)c(OC)c3)N[C@@](Cc3ccccc3)(C(=O)OC)[C@H]2C1=O`?
ClpP mod: -2%; Rango-impB inh: -3%; Rango dissoc inh: -6%

What do the screens show for `CC(C)(C)c1ccc(-c2n[nH]c(=S)n2-c2ccccc2)cc1`?
ClpP mod: 8.9µM*; MBNL1-CUG inh: 280%; Rango-impB inh: 0%; Rango dissoc inh: 1%

Results for Cc1ccc(C(=O)NC2=NC(c3ccc(C)cc3)CC(=O)N2)cc1 (stereo unspecified) ?
ClpP mod: -3%

Results for O=C(NCc1ccccc1)C(c1ccc(C(F)(F)F)cc1)n1c(=O)c(-c2cc3ccccc3[nH]2)nc2ccccc21 (stereo unspecified) ?
ClpP mod: 28%; ClpP inh valid: -5%
